# Sampled rows, rich in hits. Any-hit rate of the full collection: about 6.3%.
# Autofluor 339: intrinsic fluorescence of library compounds, ex339/em460 – biochemical, MLSMR library, data from DPM-DC assay, artefact control, profiling panel; compound autofluorescence, ex339/em460 nm, NADH buffer; stronger effect = higher value; 1 = no-compound wells, NADH background; fluorescence fold increase at 10 µM; actives 5.5% (n = 65,000);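 active means at 10 µM, mean starting fluorescence two-fold or more over control wells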;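 further: signal is the first read of a kinetic run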
# NADH enzymes: blocks coupling enzymes of NAD/NADH assays. coupled PK/LDH NADH assays, four targets. IC50, µM (doses to about 10 µM), without a hit: at the highest dose inhibition. actives 0.02% (n = 65,000);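 active means single-dose screening hits from any of four coupled enzyme assays that gave an IC50 when retested across doses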;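 further: the DPM-DC format reads NADH fluorescence rather than 340 nm absorbance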
# DPM-DC inhibit: S. pneumoniae DPM-DC inhibition | purified DPM-DC, PK/LDH coupled NADH fluorescence | calls only at 10 µM | actives 0.49% (n = 65,000) | AID 556;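 active means the 320 compounds with the highest percent inhibition in the single-dose primary screen, excluding strongly autofluorescent ones, cut at about 32% in these data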;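 further: kinetic rate of NADH fluorescence loss reporting ADP formed by the decarboxylase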
# PMK inhibit: inhibitors of Streptococcus pneumoniae phosphomevalonate kinase. actives 0.49% (n = 65,000). inhibition, % at 10 µM. purified PMK, PK/LDH-coupled NADH absorbance 340 nm;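 active means top-ranked compounds by inhibition in the single 10 µM screen, taking a fixed number of the strongest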;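 further: 0% = full reaction with DMSO carrier and 100% = background rate without enzyme reaction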
# Spn MK inh: inhibitors of Streptococcus pneumoniae mevalonate kinase; actives 0.48% (n = 65,000); inhibition, % at 10 µM; purified MK, PK/LDH-coupled NADH absorbance 340 nm;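 active means ranked among the strongest by inhibition in the single 10 µM screen, a fixed top-ranked set picked for dose follow-up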
# Abs 340nm: absorbance at 340 nm. fold change at 10 µM. 65,000 tested, under 10 active. compound absorbance at 340 nm, fold over control;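 active means at 10 µM dose, initial 340 nm absorbance at least 2 fold that of control wells; inactive means change under 2 fold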;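 further: initial absorbance extrapolated from kinetic A340 decline of NADH oxidation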
# An asterisk follows results filed as active; i = inactive; / = no result shown; + = active, no number.
SMILES,Autofluor 339,NADH enzymes,DPM-DC inhibit,PMK inhibit,Spn MK inh,Abs 340nm
Cc1ccc(S(=O)(=O)Nc2ccc3nc(-c4cccn4C)[nH]c3c2)cc1,1.2,1%,i,0,2,1.1
CCOC(=O)N1CCN(Cc2nc3c(c(=O)n(C)c(=O)n3C)n2CCC(C)C)CC1,1,3%,i,7,1,1.1
COc1ccc(CC(=O)Nc2cccc(-c3nnc(-c4ccco4)o3)c2)cc1,1.1,3%,i,8,0,1
COc1ccccc1-c1nc(C#N)c(NCc2ccc(F)cc2)o1,3.9*,12%,/,12,12,1
Cc1ccc(S(=O)(=O)NCCCNC(=O)N2CCOCC2)cc1,1,3%,i,0,5,0.98
COc1ccc(OC)c2c(C)cc(NCCN3CCOCC3)nc12,2.1*,8%,/,10,5,1.1
CN(C)S(=O)(=O)c1cccc(C(=O)C2=C3SC=C(c4ccccc4)N3CC2)c1,1.1,37%,+,0,10,1.1
COc1ccc(C(=O)c2oc3ccc(OC)cc3c2N)cc1,1.8,8%,i,1,7,1.1
CCOc1ccc2[nH]c(=O)c(CN(Cc3ccc(C)cc3)C(=O)N3CCCC3)cc2c1,2.6*,9%,i,11,0,1
CCCc1nc(N2CCOCC2)c(C#N)c2c1CCCC2,1.8,5%,i,8,7,0.99
O=C(O)c1c[nH]c2ccc(S(=O)(=O)N3CCN(c4ccc(F)cc4)CC3)cc2c1=O,1.2,2%,i,10,0,1
Nc1nc2ccccc2nc1N,2.1*,4%,i,1,6,1.1
CCOC(=O)c1cnc(C(C)(C)C)[nH]c1=O,1,1%,i,0,1,1
COc1ccc(N(C)C(=O)CCC(=O)Nc2ccc3nc(N4CCOCC4)cc(C)c3c2)c(OC)c1,4.8*,9%,/,13,4,1
CCCCCCC(=O)N1CCN(c2cc3c(cc2F)c(=O)c(C(=O)O)cn3CC)CC1,1,4%,i,7,0,1
CC1(C)Cc2c(C#N)c(N3CCOCC3)nc(-c3ccccc3)c2CO1,2.2*,6%,/,7,5,1
O=C(c1ccc(Cn2c(=O)[nH]c3ccccc3c2=O)cc1)N1CCN(c2ccc(F)cc2)CC1,1.2,5%,i,9,5,1
CC(=O)c1ccc(Oc2ncnc3sccc23)c(CN2CCOCC2)c1,1,8%,i,25*,0,1
COc1ccc(C2C(C(=O)NCc3ccccc3)=C(C)Nc3ncnn32)cc1OC (configuration not stated),1.1,8%,i,17,6,1
CCOC(=O)c1ccc(NC(=O)c2ccc3c(c2)OCO3)cc1,1.1,2%,i,4,3,1.1
CCOC(=O)c1cc2c(=O)n3ccccc3nc2n(CCOC)c1=NC(=O)c1ccncc1,2.2*,3%,/,0,6,1.1
CC(C)c1ccc(-c2nc(N3CCOCC3)[nH]c(=O)c2C#N)cc1,1,3%,i,2,10,0.98
COc1cc2c(OC)cccc2cc1C(=O)O,2.9*,2%,/,0,8,1
COc1ccc(NC(=O)N(CCN2CCCC2)Cc2cc3cc(OC)c(OC)cc3[nH]c2=O)cc1,2.1*,9%,i,7,4,1.2
O=C(Nc1cc(=O)c2ccccc2o1)N1CCCCC1,1.2,4%,i,0,11,1.1
SMILES,Autofluor 339,NADH enzymes,DPM-DC inhibit,PMK inhibit,Spn MK inh,Abs 340nm
CC(O)c1nc2ccccc2n1Cc1nnc(-c2ccc(Cl)cc2)o1 (configuration not stated),1.1,5%,i,16,0,1
CN(C(=O)c1cccs1)c1ccccc1C(=O)O,2.2*,8%,/,10,5,1
Cc1cc(C)c2c(=O)[nH]c(=O)n(Cc3ccccc3)c2n1,1,4%,i,9,1,0.97
c1ccc(-c2nnc(Cn3c4ccccc4c4nc5ccccc5nc43)o2)cc1,3.6*,9%,/,8,9,1.1
CN(C)CCCNCCCNC(=O)/C(=N\O)c1ccccn1,1,5%,i,8,3,1
O=C(Nc1cccc(-c2cn3cccnc3n2)c1)c1ccco1,5.4*,6%,/,11,0,1.1
CCCCc1cc2c(c(NC(C)=O)n1)c(=O)oc1ccccc12,1.6,4%,i,10,4,1
CCN(CCO)Cc1cc(=O)oc2c(C)c(C)ccc12,1.2,1%,i,0,4,1.1
O=C(Cc1ccccc1)NCc1nc2ccccc2[nH]1,1.1,9%,i,21,5,1
O=C(O)CSc1nnc(Cn2cnc3ccccc32)n1CCc1ccccc1,1.1,4%,i,7,6,1
CCCCc1cc2c(c(NC(=O)CC)n1)c(=O)oc1ccccc12,2.2*,4%,i,6,0,1.1
Cc1cccc(NC(=O)c2sc3nc(-c4ccccc4)cn3c2C)n1,1.2,2%,i,5,0,1
CCCC1C2CN(C(C)C)CC=C2C(C#N)=C(N)C1(C#N)C#N (configuration not stated),4*,13%,i,6,8,1
COC(=O)c1nc(-c2ccc(C)cc2)oc1N(C)C,5*,9%,/,17,0,1.1
CCN(CC)c1ccc(C2C(C(=O)OC)=C(C)NC(C)=C2C(=O)OC)cc1,1.2,9%,i,10,8,1.1
Cc1ccc(C)c(S(=O)(=O)c2c(N)n(/N=C/c3ccco3)c3nc4ccccc4nc23)c1,2.1*,1%,i,0,0,1.1
CN1CC=C2C(C#N)=C(N)C(C#N)(C#N)C(c3cccc(Cl)c3Cl)C2C1 (configuration not stated),1.6,4%,i,0,19,0.99
CCOC(=O)N1CCC(Nc2c(NCCCOC)c(=O)c2=O)CC1,1.1,7%,i,11,10,1
O=C(NCc1ccco1)c1c[nH]c2ccc(S(=O)(=O)N3CCOCC3)cc2c1=O,2.1*,8%,/,15,0,1.1
C/C(N)=C(/C#N)C(=O)CSc1nnnn1-c1ccc(C)cc1C,1.1,4%,i,7,4,1
CCCC(=O)Nc1ccc(-c2nc3cc(C)ccc3o2)cc1,2.3*,1%,/,0,2,1.1
O=c1cc(C(F)(F)F)c2sc(N3CCCCC3)nc2[nH]1,2.1*,9%,/,17,0,1.1
COc1ccccc1NC(=O)CCN1CCN(CCC(=O)Nc2ccccc2OC)CC1,1.1,6%,i,11,8,1
COCCNC(=O)c1c[nH]c2ccc(S(=O)(=O)N3CCC4(CC3)OCCO4)cc2c1=O,2.1*,10%,/,19,0,1.1
CN1CCN(c2nc(-c3cccs3)cc(C(F)(F)F)n2)CC1,1.2,2%,i,0,7,1.1

# Screens deposited in PubChem by SRMLSC.
